Screening data: PubChem BioAssay, several laboratories
The list is not random: actives were taken first. Their share in the collection is about 2.9%.
Mcl1 Noxa PPI: disrupts binding of human Mcl-1 to Noxa peptide; TR-FRET Mcl-1/Noxa peptide binding, 2 h; 220,000 compounds, 1.5% hits; inhibition, % at 21.7 µM; AID 1022; Q07820;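 active = compounds that cut the protein-peptide binding signal by more than 50% relative to plate controls in a single-dose test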;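 also: His-tagged Mcl-1 with rhodamine Noxa BH3 peptide and terbium anti-His antibody; 0% = Mcl-1 plus Noxa peptide wells and 100% = peptide-only wells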
Mcl-1 Bim block: human Bim-Mcl-1 interaction inhibition; Bead-based flow cytometry, Bim peptide-Mcl-1 binding; Q07820; 190,000 compounds, 0.1% hits; inhibition, % at 10 µM; in the data active = inhibition above about 40%;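 also: 0% = no compound tracer wells and 100% = peptide blocker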
14-3-3 Bad inh: disrupts binding of bovine 14-3-3 zeta to phospho-Bad peptide; TR-FRET 14-3-3zeta/Dy647-pBad peptide displacement, 1 h; inhibition, % at 21.7 µM; P63103; AID 781; 220,000 compounds, 0.71% hits;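 active = inhibition above about 70%, limit read from the data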;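 also: 0% = full 14-3-3 plus peptide FRET controls and 100% = background without 14-3-3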
Mcl1-Bid inh: disrupts binding of human Mcl-1 to Bid peptide | Q07820 | TR-FRET Mcl-1/Bid-Dy647 peptide binding, 1536-well | inhibition, % at 21.7 µM | 220,000 compounds, 0.97% hits | AID 1021;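 active = compounds that cut the binding signal by more than half at the single screening dose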;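 also: His-tagged Mcl-1 with europium anti-His antibody binding Bid BH3 peptide; 0% = Mcl-1 plus peptide wells and 100% = peptide-only wells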
Hck-Nef inh: blocks Nef-activated human Hck kinase | P08631 | Recombinant Hck-YEEI plus Nef, Z-Lyte FRET kinase assay | inhibition, % at 20 µM | 220,000 compounds, 0.68% hits | AID 463187;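 active = Hck-Nef kinase inhibition above about 50%, limit read from the data; inactive = inhibition below that limit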;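 also: 0% = DMSO with Hck plus Nef and 100% = Hck alone without Nef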
Target sequence (P08631 whole entry, looked up): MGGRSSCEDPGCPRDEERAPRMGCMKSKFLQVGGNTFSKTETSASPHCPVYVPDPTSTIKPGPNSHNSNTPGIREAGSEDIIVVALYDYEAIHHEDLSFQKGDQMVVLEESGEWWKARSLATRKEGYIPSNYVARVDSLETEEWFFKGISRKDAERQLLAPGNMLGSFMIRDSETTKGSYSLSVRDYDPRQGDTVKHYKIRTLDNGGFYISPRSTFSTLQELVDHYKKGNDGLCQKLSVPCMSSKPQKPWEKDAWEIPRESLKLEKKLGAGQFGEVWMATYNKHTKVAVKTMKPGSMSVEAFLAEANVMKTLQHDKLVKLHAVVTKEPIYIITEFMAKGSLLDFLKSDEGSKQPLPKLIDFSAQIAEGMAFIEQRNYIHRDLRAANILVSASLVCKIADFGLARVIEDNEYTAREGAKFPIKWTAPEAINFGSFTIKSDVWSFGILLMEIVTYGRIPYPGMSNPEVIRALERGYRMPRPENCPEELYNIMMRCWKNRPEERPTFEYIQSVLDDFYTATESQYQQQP
Pf gamet viab: kills late stage P. falciparum gametocytes. P. falciparum stage V gametocytes, ATP luminescence, 24 h. inhibition, % at 10.9 µM. 150,000 compounds, 0.065% hits. AID 743093;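 active = inhibition above the mean plus 3 SD of compounds within the control limits, set per campaign, cut at about 38% in these data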;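 also: 0% = DMSO wells and 100% = medium only without gametocytes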
An asterisk follows results filed as active; . = no result given; [ ] = another dose, or the depositor's remark.

SMILES	Mcl1 Noxa PPI	Mcl-1 Bim block	14-3-3 Bad inh	Mcl1-Bid inh	Hck-Nef inh	Pf gamet viab
CN=c1scc(-c2ccccc2F)n1/N=C/c1ccc[nH]1	24	-4	-11	-3	28	-22
O=[N+]([O-])c1ccc(-c2cc(-c3ccc(Cl)cc3)n[nH]2)cc1	81*	3	65	44	14	.
Cc1ccc(-c2noc(-c3ccccc3C(=O)N3CCN(C)CC3)n2)cc1	6	-3	-5	71*	-1	7
COc1ccc(/C=C2\SC(=O)N(CC(=O)NNC(=O)c3ccccc3O)C2=O)cc1OC	53*	-6	21	60*	13	-9
CC(C)N=c1scc(-c2cccs2)n1/N=C/c1ccc(O)c(O)c1O	52*	-3	-20	-94	23	-10
C#CCOCCOCCOCCNc1nc(N2CCN(C(=O)[C@H](CCCCN)n3cc(C(N)[C@H](C)CC)nn3)CC2)nc(N2CCN(C(=O)[C@H](CCC(=O)O)n3cc(C(N)[C@H](C)CC)nn3)CC2)n1 (some centres undefined)	32	2	44	75*	-16	.
C1=CC2CC1CC2CN1CCN(Cc2ccccc2)CC1 (centres undefined)	-6	5	46	61*	8	.
N#Cc1c(Nc2cccc(F)c2)sc2c(O)cc(=O)[nH]c12	54*	3	0	-136	10	4
CC(CN1CCN(C)CC1)OC(=O)c1ccccc1Cl (centres undefined)	7	0	85*	-37	-4	.
COc1ccc(C(c2c(C)[nH]n(C(N)=S)c2=O)C(C#N)C#N)cc1 (centres undefined)	-50	-6	-19	-57	11	.
NS(=O)(=O)c1ccc(NC(=O)CSc2nnc(-c3cnccn3)n2-c2ccccc2)cc1	-2	-2	4	-10	-8	.
CC(=O)NN1C(=O)/C(=C\c2ccc(O)cc2)SC1=S	-16	0	-13	-66	17	.
CCc1nnc(NC(=O)c2ccc(-c3ccc([N+](=O)[O-])cc3Cl)o2)s1	59*	0	50	66*	29	10
COC(=O)c1ccc(OCc2cc(=O)n3ccsc3n2)cc1	29	-5	56	65*	5	-2
CC1CCCN(Cc2c(O)ccc3c4c(c(=O)oc23)CCCC4)C1 (centres undefined)	34	.	-4	-38	64*	16
CCC(c1nnnn1CCc1ccccc1)N1CCN(C(=O)c2ccco2)CC1 (centres undefined)	25	0	75*	19	0	.
CCn1c2ccccc2c2cc(N)ccc21	62*	-8	2	-7	2	.
N/C(=N\OC(=O)Cc1ccc(-c2ccccc2)cc1)c1cccnc1	20	3	56	-5	-2	.
COc1ccc(S(=O)(=O)N2CCN(C(=O)Cc3cccs3)CC2)cc1	10	-4	-3	4	5	-7
CC1=C(C)/C(=N\OS(=O)(=O)c2ccc(C)cc2)C=CC1=O	21	-1	-6	-9	6	12
O=c1n(Cc2ccccc2Cl)c2sc3c(c2c2ncnn12)CCCC3	.	.	.	.	.	14
Cc1ccc(C(=O)Nc2ccc(NC(=O)c3cccs3)cc2)cc1[N+](=O)[O-]	18	-3	19	14	17	-10
COc1ccc(-c2nn(-c3ccccc3)cc2C2CC(c3cccs3)=NN2C(=O)CCC(=O)O)cc1 (centres undefined)	6	.	5	-2	24	12
CCOC(=O)C1CCN(C(=O)Nc2ccc3nc(-c4ccco4)c(-c4ccco4)nc3c2)CC1	97*	19	32	25	28	.
Cc1cc(C)c2c(=O)n(CC(=O)N3CCC(Cc4ccccc4)CC3)sc2n1	59*	-8	-10	-24	-11	.
SMILES	Mcl1 Noxa PPI	Mcl-1 Bim block	14-3-3 Bad inh	Mcl1-Bid inh	Hck-Nef inh	Pf gamet viab
CCCS(=O)(=O)N1CCCC(C(=O)NC2CCCCC2)C1 (centres undefined)	-9	1	-13	-3	2	.
CCCCn1nc2cc(C(=O)NCc3ccc(OC(F)(F)F)cc3)ccc2c1OC	15	-2	71*	-13	0	.
COC(=O)c1ccc(CSc2nnc(NCc3ccccc3)s2)o1	3	-3	-10	-8	8	22
CCn1c(=N)c(S(=O)(=O)c2ccccc2)cc2c(=O)n3ccccc3nc21	19	2	79*	9	18	16
O=C(COC(=O)c1c(F)cccc1F)Nc1ccc2[nH]c(=O)[nH]c2c1	72*	4	-1	-33	13	-10
Oc1ccc(C2Nc3cccc4cccc(c34)N2)c(O)c1	103*	7	-13	19	15	.
COc1ccc(CNC(=O)c2n[nH]c3ccccc23)cc1OC	5	0	4	55*	16	23
CCn1c(SCC(=O)Nc2ccc3c(c2)c2ccccc2n3CC)nnc1-c1ccco1	-8	-6	-3	-18	27	.
COc1ccc(/C=C/C(=O)NC(=S)Nc2cc([N+](=O)[O-])ccc2O)cc1OC	93*	0	49	13	24	4
O=C1N=c2ccccc2=C1c1sc(NS(=O)(=O)c2ccccc2)nc1O	37	-8	-6	-19	25	7
COc1cc(NC(=O)c2cccnc2)ccc1-c1cc2ccccc2oc1=O	51*	-1	35	20	-3	-11
NCC(c1ccccc1Cl)c1c[nH]c2ccccc12 (centres undefined)	.	.	.	.	.	-27
Fc1ccc(-n2c(-c3ccc4ccccc4n3)n[nH]c2=S)cc1Cl	20	-1	-3	-36	12	-8
N#Cc1cc2c(=O)n3ccccc3nc2n(Cc2cccnc2)c1=N	.	.	.	.	2	.
C[C@@H]1CC=C[C@H]2[C@H]1C(=O)N(Cc1ccccc1)[C@H]2c1ccc(-c2ccoc2)cc1F	-10	.	3	-31	30	.
CN(C)CCC(=O)N1c2ccccc2Sc2ccc(C(F)(F)F)cc21	.	.	.	.	.	14
CCOC(=O)C1C(c2ccccc2)NC(=S)NC1(C)O (centres undefined)	-10	-5	1	-35	-6	-13
O=C(Cn1c(=O)n2ncnc2c2c3c(sc21)CCCC3)c1ccccc1	-6	0	0	14	2	-27
O=C(O)c1cc(N2C(=O)C3C4C=CC(C4)C3C2=O)ccc1NCc1cccnc1 (centres undefined)	38	1	-2	15	-18	2
CC(C)c1onc(C(=O)Nc2cccnc2Cl)c1[N+](=O)[O-]	12	2	-5	-24	6	-12
Nc1cccc2nc3ccccc3cc12	9	1	-2	1	76*	.
CNc1oc(/C=C/c2ccccc2)nc1C#N	15	-5	-5	-43	20	-20
Clc1ccc(-c2csc(N/N=C/c3cccnc3)n2)c(Cl)c1	58*	-3	6	42	3	2
